In PubChem BioAssay (NCATS):
Results filed as inconclusive are left out. Values without a mark were called inactive. Activity calls are given as the source filed them. Calls come from the whole dose curve; as a rule, active = well fitted cell-killing curve with a large enough effect; inconclusive = small, poorly fitted or top-dose-only effect, or effect the other way; inactive = no such curve, though single readings can be large or run the other way.

Assay: Quantitative High-Throughput drug screen in 47 multiple myeloma cell lines against the NCATS MIPE library collection: KMS12BM_JCRB cell viability assay (AID 1918971); note: nearly all actives have a fitted effect of over 35% in size
Details: KMS12BM myeloma viability, CellTiter-Glo ATP, 48 h; series mostly up to 45.8 µM; viability, % of DMSO: at the top concentration
Procedure, shortened: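 Myeloma cell lines, 500 cells per well, exposed to MIPE 4.0 library compounds for 48 h at 37C, 5% CO2. Viability from ATP by CellTiter-Glo luminescence; normalised to DMSO (100%) and media-only (0%) wells.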
Potency is the fitted concentration of half-maximal effect.

| Compound | Potency | viability, % of DMSO |
| --- | --- | --- |
| CCCCC(C=O)NC(=O)C(CC(C)C)NC(=O)OCc1ccccc1 (stereo unspecified) | 20.9 µM (active) | – |
| C#CCN(C)CC1=Cc2ccccc2Oc2ccccc21 | 16.6 µM (active) | – |
| OC[C@H]1O[C@@H](OCCc2ccc(O)cc2)[C@H](O)[C@@H](O)[C@H]1O | – | 178% |
| O=C(NCCCCN1CCOCC1)c1cc2ccccc2o1 | 0.0743 µM (active) | – |
| Oc1ccc(C=Cc2cc(O)cc(O)c2)cc1 | 33.2 µM (active) | – |
| Cc1ccc(NC(=O)c2ccc(CN3CCN(C)CC3)cc2)cc1Nc1nc(-c2cccnc2)cs1 | 23.5 µM (active) | – |
| CC(C)C[C@@H](N)[C@H](O)C(=O)N[C@H](C(=O)N[C@H](C(=O)N[C@@H](CC(=O)O)C(=O)O)C(C)C)C(C)C | – | 126% |
| CNc1nc(Nc2ccc(C(=O)N3CCOCC3)cc2OC)ncc1Cl | 14.8 µM (active) | – |
| N[C@@H](CC(=O)N1CCn2c(nnc2C(F)(F)F)C1)Cc1cc(F)c(F)cc1F | – | 141% |
| Fc1ccc(C(c2ccc(F)cc2)N2CCN(CC=Cc3ccccc3)CC2)cc1 | – | 118% |
| CN(C)CCCNC(=O)c1ccc(-c2cc(O)c3ncccc3c2)cc1 | 9.35 µM (active) | – |
| COc1c(C)c2c(c(O)c1CC=C(C)CCC(=O)O)C(=O)OC2 | 3.32 µM (active) | – |
| CC=C(C(=CC)c1ccc(O)cc1)c1ccc(O)cc1 | 16.6 µM (active) | – |
| COc1ccc(CCN(C)CCCOc2ccc(S(=O)(=O)c3[nH]c4ccccc4c3C(C)C)cc2)cc1OC | 23.5 µM (active) | – |
| O=C(O)Cc1cccc(OCCCN(Cc2cccc(C(F)(F)F)c2Cl)CC(c2ccccc2)c2ccccc2)c1 | 3.32 µM (active) | – |
| CCCCC[C@H](O)C=C[C@H]1[C@H](O)CC(=O)[C@H]1CC=CCCCC(=O)O | 20.9 µM (active) | – |
| C[C@H](c1ccc(F)cc1CCCC(=O)O)N(c1cc(F)ccc1F)S(=O)(=O)c1ccc(Cl)cc1 | 1.48 µM (active) | – |
| Cc1cc2c(cc1C1(c3ccc(C(=O)O)cn3)CC1)C(C)(C)CCC2(C)C | 3.32 µM (active) | – |

| Compound | Potency | viability, % of DMSO |
| --- | --- | --- |
| O=C(CCCN1CCN(c2ccc(F)cc2)CC1)NC1c2ccccc2CSc2ccccc21 (stereo unspecified) | 11.8 µM (active) | – |
| Cc1ccc(S(=O)(=O)Nc2nc3ccccc3nc2Nc2ccc3nsnc3c2)cc1 | 11.5 µM (active) | – |
| CCC=CC[C@H]1C(=O)CC[C@@H]1CC(=O)OC | 2.35 µM (active) | – |
| CN(C)c1nc(Cc2ccc(NC(=O)c3ccc(C(F)(F)F)cc3)cc2)nc(N(C)C)c1CC(=O)O | – | 113% |
| COC(=O)N1CCN(Cc2cccc(NC(=O)Nc3ccc(C)nc3)c2F)CC1 | 20.9 µM (active) | – |
| O=C1NC(=O)C(=Cc2ccc(-c3ccc(F)cc3O)o2)S1 | 37.2 µM (active) | – |
| OCCn1cc(-c2ccc3c(c2)CCC3=NO)c(-c2ccncc2)n1 | – | 184% |
| C[C@]12C=CC(=O)C=C1CC[C@@H]1[C@@H]2[C@@H](O)C[C@@]2(C)[C@@H]1CC[C@]2(O)C(=O)CO | 11.8 µM (active) | – |
| CCCCOCCOc1nc(-c2ccc(C(=O)O)c(F)c2)sc1C | 0.418 µM (active) | – |
| CC(C)(CO)[C@@H](O)C(=O)NCCC(=O)O | – | 136% |
| O=C(CC12CC3CC(CC(C3)C1)C2)Nc1cccc2nc(NCCNCCO)ccc12 | 18.7 µM (active) | – |
| NC[C@H]1O[C@H](O[C@@H]2[C@@H](O)[C@@H](O[C@H]3O[C@H](CO)[C@@H](O)[C@H](N)[C@@H]3O)[C@H](N)C[C@@H]2N)[C@H](O)[C@@H](O)[C@H]1O | – | 125% |
| CCn1c(-c2nonc2N)nc2cncc(CNC3CCNCC3)c21 | – | 161% |
| CC(=O)OCC(=O)[C@@]1(O)CC[C@H]2[C@@H]3CCC4=CC(=O)C=C[C@]4(C)[C@@H]3[C@@H](O)C[C@@]21C | 0.187 µM (active) | – |
| COc1cc2nccc(Oc3ccc(NC(=O)Nc4ccc(F)cc4F)c(F)c3)c2cc1OC | 11.8 µM (active) | – |
| O=C(O)CCNc1cc(N2CCc3ccccc3CC2)nc(-c2ccccn2)n1 | 0.0372 µM (active) | – |
| CN[C@H]1[C@@H](O[C@@H]2[C@H](O[C@@H]3[C@@H](O)[C@@H](O)[C@@H](N=C(N)N)[C@@H](O)[C@@H]3N=C(N)N)O[C@H](C)[C@@]2(O)C=O)O[C@@H](CO)[C@@H](O)[C@H]1O | – | 128% [at 15.3 µM] |
| CCCCCCOC(=O)N=C(N)c1ccc(NCc2nc3cc(C(=O)N(CCC(=O)OCC)c4ccccn4)ccc3n2C)cc1 | 16.6 µM (active) | – |
